Numbering of substitutions follows the chain as printed.
Assays:
Test in all cases: protein-binding microarray (PBM); PBM: ~300 nM protein, 6 mM HEPES pH 7.8, 80 mM KCl, 0.5 mM EDTA, 0.5 mM EGTA, 6% glycerol, 35 ng/ul poly-dIdC, 1% milk, 1 h, room temperature; Ap Aiptasia and Nv Nematostella (sea anemones) / Co Capsaspora / Aq Amphimedon (sponge) / Dm Drosophila / Hu human; RHD is the Rel homology domain; high values mean tight binding
Conditions in all cases: dsDNA, one strand shown
GST-Ap-NF-kB RHD = target: T1, GST-Ap-NF-kB RHD (Exaiptasia pallida (Aiptasia), UniProt A0A913YAJ5 2-422)
T1 sequence: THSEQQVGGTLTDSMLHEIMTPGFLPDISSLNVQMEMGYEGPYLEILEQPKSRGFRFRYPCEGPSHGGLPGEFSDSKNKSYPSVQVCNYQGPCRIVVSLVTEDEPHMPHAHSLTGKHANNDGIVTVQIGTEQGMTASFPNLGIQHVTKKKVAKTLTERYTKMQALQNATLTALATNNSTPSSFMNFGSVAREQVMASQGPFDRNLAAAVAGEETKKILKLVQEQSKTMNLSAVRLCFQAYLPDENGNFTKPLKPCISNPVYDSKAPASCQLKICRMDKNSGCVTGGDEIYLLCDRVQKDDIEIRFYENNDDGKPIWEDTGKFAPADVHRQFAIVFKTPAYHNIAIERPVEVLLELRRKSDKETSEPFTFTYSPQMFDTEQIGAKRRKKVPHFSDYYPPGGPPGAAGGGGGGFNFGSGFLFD

[1] = target: T2, GST-Nv-NF-kB (Cys allele) (Nematostella vectensis, UniProt E5G601 2-411)
T2 sequence: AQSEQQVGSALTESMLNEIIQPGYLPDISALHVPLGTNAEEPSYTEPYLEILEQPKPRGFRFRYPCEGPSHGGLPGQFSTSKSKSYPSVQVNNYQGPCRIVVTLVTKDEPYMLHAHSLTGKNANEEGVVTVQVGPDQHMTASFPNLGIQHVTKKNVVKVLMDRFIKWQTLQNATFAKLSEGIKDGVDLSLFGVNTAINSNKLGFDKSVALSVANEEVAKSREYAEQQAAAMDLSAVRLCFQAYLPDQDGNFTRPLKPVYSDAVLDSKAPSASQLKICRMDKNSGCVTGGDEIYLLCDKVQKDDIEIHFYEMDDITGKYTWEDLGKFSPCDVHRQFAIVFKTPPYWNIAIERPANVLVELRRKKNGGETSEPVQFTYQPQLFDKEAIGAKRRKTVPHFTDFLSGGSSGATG

[2] = target: T3, GST-Nv-NF-kB (Ser allele) (Nematostella vectensis, UniProt A7UNT2 2-411)
T3 sequence: T2 sequence with Q21R, C66S, S207N, E215Q, V217A, E225K, A268E, D399E

GST-Co-NF-kB = target: T4, GST-Co-NF-kB (Capsaspora owczarzaki, UniProt F1ARL5 200-546)
T4 sequence: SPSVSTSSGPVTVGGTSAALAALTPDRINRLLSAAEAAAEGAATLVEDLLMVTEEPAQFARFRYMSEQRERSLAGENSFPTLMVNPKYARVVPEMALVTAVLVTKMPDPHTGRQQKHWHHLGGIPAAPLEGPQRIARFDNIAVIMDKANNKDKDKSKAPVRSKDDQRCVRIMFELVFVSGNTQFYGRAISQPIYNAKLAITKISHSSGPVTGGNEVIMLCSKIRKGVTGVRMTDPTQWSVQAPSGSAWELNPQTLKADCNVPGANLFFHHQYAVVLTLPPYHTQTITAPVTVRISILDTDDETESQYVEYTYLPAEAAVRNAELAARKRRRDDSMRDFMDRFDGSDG

GST-Dm-Relish = target: T5, GST-Dm-Relish (Drosophila melanogaster, UniProt Q94527 99-473)
T5 sequence: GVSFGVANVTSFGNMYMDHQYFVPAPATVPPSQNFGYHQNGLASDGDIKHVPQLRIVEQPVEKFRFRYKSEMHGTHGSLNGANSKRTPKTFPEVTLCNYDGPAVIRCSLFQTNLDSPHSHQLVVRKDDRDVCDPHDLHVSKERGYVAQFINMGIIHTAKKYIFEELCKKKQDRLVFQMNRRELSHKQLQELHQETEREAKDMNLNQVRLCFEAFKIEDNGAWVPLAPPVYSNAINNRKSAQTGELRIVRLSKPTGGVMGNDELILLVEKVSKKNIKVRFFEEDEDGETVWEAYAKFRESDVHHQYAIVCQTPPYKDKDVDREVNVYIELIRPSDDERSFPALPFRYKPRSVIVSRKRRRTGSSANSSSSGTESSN

GST-Aq-NF-kB = target: T6, GST-Aq-NF-kB (Amphimedon queenslandica, UniProt A9Y5G7 2-389)
T6 sequence: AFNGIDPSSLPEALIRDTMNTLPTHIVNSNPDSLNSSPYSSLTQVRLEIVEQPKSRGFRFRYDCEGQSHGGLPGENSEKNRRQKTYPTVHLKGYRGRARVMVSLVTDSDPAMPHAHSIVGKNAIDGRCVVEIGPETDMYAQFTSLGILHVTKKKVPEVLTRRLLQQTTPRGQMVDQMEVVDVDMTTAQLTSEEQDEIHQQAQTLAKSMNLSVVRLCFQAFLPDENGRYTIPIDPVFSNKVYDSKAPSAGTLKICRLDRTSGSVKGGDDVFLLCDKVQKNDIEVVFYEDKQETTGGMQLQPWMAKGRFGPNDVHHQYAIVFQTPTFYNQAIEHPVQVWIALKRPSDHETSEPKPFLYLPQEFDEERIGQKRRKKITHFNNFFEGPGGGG

GST-Hu-p50 = GST-Hu-p50 (Homo sapiens, UniProt P19838 7-356)
Sequence of GST-Hu-p50 (P19838 7-356): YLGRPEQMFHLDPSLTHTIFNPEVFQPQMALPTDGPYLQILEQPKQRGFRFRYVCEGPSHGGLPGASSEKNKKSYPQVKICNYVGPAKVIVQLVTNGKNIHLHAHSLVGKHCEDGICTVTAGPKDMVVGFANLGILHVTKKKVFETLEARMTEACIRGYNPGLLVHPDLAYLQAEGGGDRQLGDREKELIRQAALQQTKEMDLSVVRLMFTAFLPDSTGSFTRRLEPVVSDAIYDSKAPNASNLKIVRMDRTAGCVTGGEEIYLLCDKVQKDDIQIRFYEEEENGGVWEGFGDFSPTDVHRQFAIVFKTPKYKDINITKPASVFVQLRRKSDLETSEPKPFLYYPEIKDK

Row | Sequence | binding signal (GST-Ap-NF-kB RHD) | binding signal [1] | binding signal [2] | binding signal (GST-Co-NF-kB) | binding signal (GST-Dm-Relish) | binding signal (GST-Aq-NF-kB) | binding signal (GST-Hu-p50)
1 | CCGATTAACATCAGAATTTCCCCTGATGTTAATCGGGTCTTGATTCGCTTGACGCTGCTG | 9.18 z-score | 10.1 z-score | 11.5 z-score | 8.73 z-score | 6.98 z-score | 8.28 z-score | 6.93 z-score
2 | CCGATTAACATCAGGATAACCCCTGATGTTAATCGGGTCTTGATTCGCTTGACGCTGCTG | 4.52 z-score | 3.22 z-score | 1.82 z-score | 1.72 z-score | 2.74 z-score | 5.12 z-score | 3.08 z-score
3 | CCGATTAACATCAGGGGAATAAATGATGTTAATCGGGTCTTGATTCGCTTGACGCTGCTG | 6.25 z-score | 7.82 z-score | 8.47 z-score | 8.22 z-score | 5.48 z-score | 5.94 z-score | 5.62 z-score
4 | CCGATTAACATCAACATTTCCCCTGATGTTAATCGGGTCTTGATTCGCTTGACGCTGCTG | 6.31 z-score | 8.45 z-score | 11.6 z-score | 8.45 z-score | 3.46 z-score | 5.86 z-score | 6.35 z-score
5 | CCGATTAACATCAAATCTCCCCCTGATGTTAATCGGGTCTTGATTCGCTTGACGCTGCTG | 8.37 z-score | 6.08 z-score | 9.76 z-score | 10.1 z-score | 4.14 z-score | 6.11 z-score | 7.19 z-score
6 | CCGATTAACATCACAAAAGCCCCTGATGTTAATCGGGTCTTGATTCGCTTGACGCTGCTG | 6.25 z-score | 8.09 z-score | 7.4 z-score | 1.08 z-score | 6.85 z-score | 7.27 z-score | 6.34 z-score
7 | CCGATTAACATCAATTCCCCCCATGATGTTAATCGGGTCTTGATTCGCTTGACGCTGCTG | 7.01 z-score | 7.06 z-score | 6.97 z-score | 9.55 z-score | 4.89 z-score | 5.8 z-score | 6.18 z-score
8 | CCGATTAACATCAGGAGGTCCCCTGATGTTAATCGGGTCTTGATTCGCTTGACGCTGCTG | 5.22 z-score | 3.71 z-score | 2.14 z-score | 1.57 z-score | 4.16 z-score | 5.29 z-score | 3.18 z-score
9 | CCGATTAACATCAGGGGATTATATGATGTTAATCGGGTCTTGATTCGCTTGACGCTGCTG | 7.99 z-score | 9.17 z-score | 9.52 z-score | 4.18 z-score | 6.72 z-score | 7.52 z-score | 6.4 z-score
10 | CCGATTAACATCAGGGAAAATAATGATGTTAATCGGGTCTTGATTCGCTTGACGCTGCTG | 3.42 z-score | 6.84 z-score | 8.05 z-score | 5.52 z-score | 2.1 z-score | 4.47 z-score | 4.74 z-score
11 | CCGATTAACATCACGGGGAATCCTGATGTTAATCGGGTCTTGATTCGCTTGACGCTGCTG | 9.87 z-score | 9.94 z-score | 8.84 z-score | 8.28 z-score | 10 z-score | 7.48 z-score | 6.2 z-score
12 | CCGATTAACATCAAAACTCCCCTTGATGTTAATCGGGTCTTGATTCGCTTGACGCTGCTG | 8.31 z-score | 7.73 z-score | 8.37 z-score | 4.59 z-score | 7.49 z-score | 7.22 z-score | 6.44 z-score
